Bioassay records (PubChem)
Pf Dd2 growth: blocks in vitro growth of P. falciparum Dd2 | P. falciparum Dd2 growth, SYBR Green, 72 h | Potency, µM (titrated, usually from 28.9 µM), hits mostly inhibitors | hit rate 4.3% among 120,000 | AID 1347417; active means well fitted inhibition curve with a large enough effect; further: nearly all actives have a fitted effect of over 65% in size
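Readout: SYBR Green fluorescence, 485 nm excitation, 535 nm emission, after ~16 h lysis at 37C. Before that, Dd2-infected red cells (2.5% hematocrit) grew 72 h with compound, 29 uM top final concentration.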
Large screens that a line does not name were inactive. The sample as a whole holds a higher share of hits than the screen did.

COc1ccc(C(=O)N2CCC3(CC2)CC(O)CCO3)cc1 (stereo not given)	none
COc1ccc(-c2ccc(NS(=O)(=O)c3ccccc3Cl)cc2)nn1	Pf Dd2 growth 11µM
O=C(O)CCC(=O)N1Cc2ccccc2CC2(CCCN(Cc3cccnc3)C2)C1 (stereo not given)	none
C=CCN1CCN(C(=O)CCC[C@@H]2[C@H]3CCCN4CCC[C@@H](CN2C(=O)c2ccccc2)[C@@H]34)CC1	Pf Dd2 growth 10µM
Cc1ccc(C(=O)NC[C@H]2O[C@@H](CC(=O)NC3CC3)[C@H](O)[C@@H]2O)cc1	none
Cc1cnc(C(=O)N2CCC3(CCCN(Cc4cccc(F)c4F)C3=O)C2)[nH]1 (stereo not given)	none
CCc1ccc(NC(=O)c2ccc3c(c2)N(CC)C2CCCCCN2C3=O)cc1 (stereo not given)	none
O=C(CN1C(=O)NC2(CCOCC2)C1=O)Nc1ccccc1F	none
CCN1C(=O)N(c2ccc(C(C)=O)cc2)S(=O)(=O)c2ccccc21	none
Cc1ccc(C(=O)NCC(=O)N2CCCCCCNC(=O)CC2c2ccccc2)s1 (stereo not given)	none
O=C(c1ccncc1)N1CCCC(Cc2nc(C3CCOCC3)no2)C1 (stereo not given)	none
CCCCc1ccc(NC(=O)Cn2ccn3nc(-c4ccccc4)c(CO)c3c2=O)cc1	none
CCOc1ccc(CCNCc2c(C(=O)O)n(Cc3ccc(C)cc3)c3cc(OC)ccc23)cc1	Pf Dd2 growth 11.2µM
O=C(c1nc(-c2ccc(Cl)nc2)c2cnccn12)N1CCCC1	none
O=C(N[C@H]1CCN2C(=O)c3ccc(Cl)cc3NC(=O)[C@H]12)c1cccs1	none
COc1ccc(OCC(=O)N(Cc2cccs2)c2ccc(OC)cc2)cc1	none
Cc1cc2c(n1-c1ccc(C(=O)NCc3cccc(Br)c3)cc1)CCC(C)C2 (stereo not given)	Pf Dd2 growth 11µM
COCCCN1CC2(CCN(C(=O)c3ccccc3N(C)C)CC2)CC1=O	none
COCCN1CC(CO)C2(CCN(C3CCSCC3)CC2)C1 (stereo not given)	none
COc1ccc2c(CNCCc3cccs3)c(C(=O)O)n(Cc3ccccc3)c2c1	none
O=C(CC1CCCC1)N1CCC(Cc2nc(C3CC3)n[nH]2)C1 (stereo not given)	none
O=C(c1ccccn1)N1CCN(C(=O)c2nnn3c2COC(c2ccccc2)C3)CC1 (stereo not given)	none
COc1ccc(CN(C(=O)c2ccco2)c2ccc(CC(=O)NC(C)C)cc2)cc1	none
Cc1ccc(-n2c(=O)c3cccnc3n2CC(=O)Nc2cc(C)cc(C)c2)cc1	none
O=C1NCCCCCCN(Cc2ccncc2)[C@@H]2CN(C(=O)c3cccnc3)CC[C@@H]12	none
COCc1ncc(C)n1CCNC(=O)c1n[nH]c(=O)c2ccccc12	none
Cc1ccc(C2Cn3nnc(-c4nc(C5CCCCC5)no4)c3CO2)c(C)c1 (stereo not given)	none
Cn1cc(S(=O)(=O)c2ccccc2)c(=O)c2cc(F)c(N3CCOCC3)cc21	none
CCN(C(=O)c1sc2nc3n(c(=O)c2c1C)CCCCC3)c1ccc(OC)cc1	none
O=S(=O)(c1ccccc1)N1Cc2ccccc2CC2(CCN(Cc3cccnc3)C2)C1 (stereo not given)	Pf Dd2 growth 6.3µM
Cc1cccc(C(=O)N2C(C(=O)NCc3ccccc3)COC23CCC(C)CC3)c1 (stereo not given)	none
COc1ccccc1N1CCCc2ncc(C(=O)NCCc3c[nH]c4ccccc34)cc21	none
Cc1cccc(-c2cc(C(=O)O)c3c(-c4ccc(F)cc4)[nH]nc3n2)c1	Pf Dd2 growth 7.94µM
COc1ccc(CC(=O)Nc2sc3c(c2C(=O)Nc2ccccc2)CCCCC3)cc1	none
COCCOC1CCOC2(CCN(C(=O)c3nccc4ccccc34)CC2)C1 (stereo not given)	none
CN1CC(=O)N(c2ccc(Cl)cc2)Cc2c(NCCCc3ccccc3)ncnc21	none
COCCOC1CCN(C(=O)Cc2cccs2)CC1	none
O=C1CCCN1CCN1CCOc2c(O)cc(-c3csc4ccccc34)cc2C1	Pf Dd2 growth 11µM
Cc1ccc(C(=O)N2CC[C@H](N3CCOCC3)[C@H](CCCO)C2)cc1Cl	none
Cc1c(C(=O)NCc2ccc(F)cc2)sc2nc3n(c(=O)c12)CCC3	none
O=C(NCc1ccc(F)cc1)C1c2ccccc2C(=O)N(Cc2ccccc2)C12CCCC2 (stereo not given)	none
COc1ccc(NC(=O)CN2C(=O)NC3(CCS(=O)(=O)CC3)C2=O)cc1	none
CN1CCN(c2cc(-c3cncc(N)c3)nc(N)n2)CC1	none
COc1ccc(NC(=O)c2ccco2)cc1NC(=O)C(C)(C)Oc1ccc(Cl)cc1	Pf Dd2 growth 10µM
O=C1NCCOCCN(C(=O)COc2ccccc2)[C@H]2CCC[C@@H]12	none
COc1ccccc1Cc1nc2ccccc2nc1SCC(=O)NCc1ccccc1Cl	Pf Dd2 growth 0.89µM
COCC(=O)N[C@H]1CC[C@]2(C)CC[C@@H]3[C@H](OC(=O)[C@H]3C)[C@H]2[C@@H]1C	none
COc1cccc(N2C(=O)NC(=NC3CCCCC3)C23CCN(Cc2cccnc2)C3)c1 (stereo not given)	none
COc1cc2ncnc(N3CC4CCC(C3)N4CC(F)(F)F)c2cc1OC	none
COC(=O)c1cc2n(n1)CCCN(C(=O)C1CCCCn3nnnc31)C2 (stereo not given)	none
C#CCNC(=O)c1nc(-c2ccc(Cl)nc2)c2ccccn12	none
O=C(NCc1ccccc1)N1CCN2C(=O)N(C3CCOCC3)C[C@H]2C1	none
Cc1noc(C)c1S(=O)(=O)N1CCCC(c2[nH]ccc2C(N)=O)C1 (stereo not given)	none
CCOC(=O)c1c(C)oc2ncnc(N3CCN(c4cccc(Cl)c4)CC3)c12	none
Cc1ccc(CN2CCCCCCNC(=O)CC2c2ccccc2)s1 (stereo not given)	Pf Dd2 growth 8.91µM
COc1cccc(N2C(=O)NC(=NC3CCCC3)C23CCN(CC2CCCCC2)C3)c1 (stereo not given)	Pf Dd2 growth 10µM
C[C@]1(O)CCN(C(=O)c2cccc(-n3cnnc3)c2)C[C@@H]1O	none
Cc1cc(C2CCCN2C(=O)c2cc(C)c(C)c(S(N)(=O)=O)c2)on1 (stereo not given)	none
CCOC(=O)c1cc(-c2ccc(OC)cc2)n(CCC(=O)NCc2ccc(OC)cc2)c1C	Pf Dd2 growth 4µM
CC1=NOC2(CCN(C(=O)c3ccc4c(c3)OCO4)C2)C1 (stereo not given)	none
COc1ccc(NC(=O)Cn2cc(S(=O)(=O)N3CCN(c4ccccc4F)CC3)c3ccccc3c2=O)cc1Cl	Pf Dd2 growth 13µM
CC(Oc1ccccc1)C(=O)N1CCC(n2cc(-c3nc(C4CC4)no3)nn2)C1 (stereo not given)	none
C[C@H]1[C@@H]2[C@@H](O)C([C@H](C)C(=O)NCCN3CCOCC3)CC[C@@]2(C)CC[C@@H]1NC(=O)CC(C)(C)C (stereo not given in full)	none
O=C(COc1cccc(-c2nnc3n2CCCC3)c1)NCc1ccc(F)cc1	none
COc1ccc(-c2ccc(NS(=O)(=O)c3cccc(C)c3)cc2)nn1	none
COc1ccc(OC)c(CCNC(=O)c2cnn(-c3ccccc3Cl)c2C2CCN(C(=O)OC(C)(C)C)CC2)c1	Pf Dd2 growth 7.9µM
CC(C)CCC(=O)N[C@@H]1CN(Cc2ccncc2)C[C@H]1CN(C)C	none
CCCNC(=O)[C@@H]1Cc2cn(Cc3c(C)noc3C)c3cccc(c23)[C@H](CC(C)C)N1	Pf Dd2 growth 11µM
CC(C)c1ccc2c(c1)NC(c1ccncc1)=NC(c1cccs1)=N2	none
COc1ccc(Cn2c(C(=O)O)c(CNC3CCCCC3)c3ccc(C)cc32)cc1	none
O=C(NC1CCN(c2cc(-c3ccc(F)cc3)[nH]n2)C1)c1ccc(F)cc1Cl (stereo not given)	none
CCCn1cc(NC(=O)C[C@H]2NC(=O)c3ccccc3NC2=O)c(C)n1	none
CN(CC1CCOC1)C(=O)c1cccs1 (stereo not given)	none
